Compound activity (PubChem)
L3MBTL1 block: inhibitors of human L3MBTL1. AlphaScreen L3MBTL1–H3K9me1 peptide binding. 230,000 tested, 0.66% active. Q9Y468. Potency, µM (doses to about 57.1 µM), for inactives: at the top dose activity, negative = inhibition, hits mostly inhibitors; also: % is scaled to controls: 0 for no effect and ±100 for the full control effect; nearly all actives have a fitted effect of over 60% in size
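L3MBTL1 50 nM + b-AHA-H3(1-15)K9me1 75 nM, 30 min RT; compound added, 30 min RT; streptavidin donor/Ni-chelate acceptor beads 10 ug/mL each final, 30 min RT dark; AlphaScreen read.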
VDR inhibitor: vitamin D3 receptor (human) inhibition; P11473; VDR-SRC2-3 peptide fluorescence polarization, 2 h; Potency, µM, for inactives: max response, negative = inhibition, actives largely listed as inhibitors; 400,000 tested, 0.93% active; AID 504847; also: % is scaled to controls: 0 for no effect and ±100 for the full control effect
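Inhibition of the VDR/SRC2-3 peptide interaction is quantified by fluorescence polarization. Compounds (23 nl, pintool) incubate with the reagents for 2 hours at ambient room temperature.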
JMJD2A Tudor inh: blocks the human JMJD2A Tudor domain; O75164; AlphaScreen JMJD2A-Tudor / H3K4me3 peptide binding; Potency, µM (series often up to 114 µM), for the others: top-dose activity change, negative = inhibition, actives largely listed as inhibitors; 390,000 tested, 4.4% active; AID 504339; also: % is scaled to controls: 0 for no effect and ±100 for the full control effect; nearly all actives have a fitted effect of over 50% in size
HP1b binding inh: blocks HP1-beta chromodomain binding to methylated histone tails | P83916 | AlphaScreen HP1-beta / biotin-H3K9me3 peptide binding | Potency, µM (highest dose often 114 µM), without a hit: at the highest dose activity change, negative = inhibition, usual class: inhibitors | 390,000 tested, 0.56% active | AID 540317; also: nearly all actives have a fitted effect of over 70% in size
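Compound inhibition of the preformed complex between 50 nM HP1-beta and 50 nM biotinylated H3K9me3 peptide was read by AlphaScreen. Buffer was PBS pH 7.4 with 0.01% Tween-20. Incubations ran 30 min at room temperature, with 10 ug/mL donor/acceptor beads.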
PLK1 PBD inh: blocks phosphopeptide binding to human PLK1 polo-box domain. P53350. Plk1 PBD binding of FITC phosphopeptide, fluorescence polarization. Potency, µM, for the others: max response, negative = inhibition, most hits filed as inhibitors. 360,000 tested, 2.8% active; also: series mostly up to about 57 µM; % is scaled to controls: 0 for no effect and ±100 for the full control effect; nearly all actives have a fitted effect of over 65% in size
BAZ2B inh: inhibitors of human BAZ2B bromodomain; Potency, µM (titrated, usually from 114 µM), for inactives: top-dose activity change, negative = inhibition, hits mostly inhibitors; AlphaScreen BAZ2B-H3K14Ac peptide displacement; 360,000 tested, 4.4% active; also: % is scaled to controls: 0 for no effect and ±100 for the full control effect; nearly all actives have a fitted effect of over 60% in size
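BAZ2B 50 nM plus b-H3(5-23)K14Ac 50 nM, PBS pH 7.4/0.01% Tween-20, 30 min RT; compound added (max 110 uM), 30 min RT; streptavidin donor/Ni-chelate acceptor beads 10 ug/mL final, 20 min dark; AlphaScreen read.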
Numbers without * were called inactive; u = inconclusive; x = no result given; ! = not confirmed by another sample; [ ] = remark or other dose. This is a sample that favours compounds with a hit; in the whole collection about 6.9% have one here. Calls follow the shape of the dose curve; as a rule, active = well fitted curve in the direction sought with a large enough effect; inconclusive = small, poorly fitted or top-dose-only effect, or another doubt; inactive = no such curve, though single readings can be large; an effect the other way counts as inactive or inconclusive. Potency is read from the fitted curve at half-maximal effect.

SMILES	L3MBTL1 block	VDR inhibitor	JMJD2A Tudor inh	HP1b binding inh	PLK1 PBD inh	BAZ2B inh
O=C(CSc1nc(-c2ccccc2)[nH]c1-c1ccccc1)Nc1ccc2c(c1)OCO2	x	9%	u	u	x	56µM*
Cc1ccc(-c2nc(CS(=O)(=O)CC(=O)N3CCN(c4ccccc4)CC3)c(C)o2)cc1	x	6%	u	3%	x	56µM*
CNC(=O)CSc1nc2nn(-c3ccccc3)c(=O)c-2c2n1CCCCC2	9%	11%	-19%	29%	-1%	3%
CCOc1ccc(S(=O)(=O)N2CCCC(C(=O)NCc3ccncc3)C2)cc1 (stereo not drawn)	x	6%	-10%	32%	4%	-3%
COc1ccc(OC(C)C(=O)NCc2nc(-c3ccc(Cl)cc3)no2)cc1 (stereo not drawn)	x	11%	14%	66%	x	8%
O=C(CN1C(=O)c2ccccc2C1=O)Nc1ccc(N2CCOCC2)cc1	-6%	6%	-13%	7%	-3%	x
CCOC(=O)c1c(-c2ccc(-c3ccccc3)cc2)csc1NC(=O)CCN1CCOCC1	-1%	-12%	u	-14%	-2%	-32%
CCCNC(=O)c1cc(OC)c(OC)cc1[N+](=O)[O-]	11%	-5%	-8%	30%	-1%	-6%
CC[C@H](C)C(=O)O[C@H]1C[C@@H](C)C=C2C=C[C@H](C)[C@H](CC[C@@H]3C[C@@H](O)CC(=O)O3)[C@H]21	-13%	50µM*!	-16%	11%	-13%	-22%
O=C(NCCc1nc2ccccc2n1CCO)C1CCCCC1	x	x	-11%	x	x	x
Cn1cc(C(=O)NCCc2ccc(Cl)cc2)c(=O)c2cc(S(=O)(=O)N3CCOCC3)ccc21	x	-4%	-4%	30%	x	x
COc1cc(CNCCc2c[nH]c3ccccc23)ccc1OCc1ccc(F)cc1	x	-6%	u	u	2%	50µM*
Cn1cccc1C(=O)N1CCC2(CC1)CCN(c1ccccc1)CC2	x	-7%	x	x	x	x
S=c1nc(-c2ccccc2Br)[nH][nH]1	-16%	-2%	0.79µM*	u	u	12%
O=C(Nc1nc(-c2ccccn2)cs1)C1CCCC1	u	-14%	u	-17%	u	50µM*
COC(=O)c1cc(S(=O)(=O)N2CCN(c3ccccc3F)CC2)c[nH]1	x	-5%	-25%	57%	-14%	-10%
COc1ccc(OCCn2c(CCNC(=O)C3CCCCC3)nc3ccccc32)cc1	x	-13%	-16%[57.1 µM]	20%[57 µM]	x	x
CCn1c(C(=O)Nc2ccc(C)cc2C)cc2sc(Cl)cc21	x	1%	4%	59%	x	5%
COc1cccc(-c2nccc(NCc3ccccc3)n2)c1	x	-21%	x	x	x	x
COc1ccc(C(c2nnnn2Cc2ccccc2)N2CCN(c3nc4ccccc4s3)CC2)cc1OC (stereo not drawn)	-7%	12%	79µM*	3%	-1%	-12%
CCC(=O)Nc1sc2c(c1C#N)CCC2	x	-2%	89µM*	-1%	u	-14%
Cc1cc(-c2n[nH]c(=S)n2/N=C/c2sccc2C)n[nH]1	-4%	-23%	3.2µM*	u	-7%	u
COc1ccccc1NC(=O)CSc1nc2ccccc2c2nc(-c3ccccc3)nn12	x	16%	32µM*	28%	x	-2%
S=c1[nH]c(-c2ccccc2)cn1/N=C/c1cccnc1	x	-15%	0.79µM*	31%	-8%	-19%
COc1ccc(-c2ccc(C(C)=O)cc2)cc1[C@H]1[C@H]2C=CC[C@@H](C)[C@@H]2C(=O)N1Cc1ccccc1	x	-11%	-29%	12%	-9%	-22%
O=C(CC1SC2=NCCN2C1=O)Nc1ccc(Cl)cc1 (stereo not drawn)	26%[11.4 µM]	11%	-9%	17%	-5%	0%
CC1(C)CC(=O)C(N=Nc2ccc(C(F)(F)F)cc2[N+](=O)[O-])=C(O)C1	-16%	u	50µM*	u	3%	20µM*
